In PubChem BioAssay (NCATS) one finds Potency and outcome data, which are given here for 26 compounds.

Results filed as inconclusive are left out. Entries that show only a call come without a potency. Calls of active or inactive are those of the source. Calls follow the shape of the dose curve; as a rule, active = well fitted inhibition curve with a large enough effect; inconclusive = small, poorly fitted or top-dose-only effect; inactive = flat fitted curve, though single readings scatter.

The target of the test is Glutathione peroxidase 1 (Homo sapiens) (UniProt P07203). Description: Primary qHTS Assay for Inhibitors of Recombinant Selenoprotein Glutathione Peroxidase 1 (GPX1) (AID 1845191). Also: nearly all actives have a fitted effect of over 65% in size. The note with it: recombinant GPX1, GR-coupled NADPH fluorescence, 15 min; series mostly up to 48.8 µM. In outline: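 10 nM GPX1 + cpd, 30 min RT; start w/ 1 mM GSH, 0.5 mM cumene hydroperoxide, 0.5 mM NADPH, 100 nM GR, 0.01% BSA; buffer 50 mM Tris-HCl pH 7.5, 2 mM EDTA, 150 mM NaCl; Fl 340/450, 0 & 15 min.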
Sequence of Glutathione peroxidase 1 (Homo sapiens) (P07203 whole entry, looked up): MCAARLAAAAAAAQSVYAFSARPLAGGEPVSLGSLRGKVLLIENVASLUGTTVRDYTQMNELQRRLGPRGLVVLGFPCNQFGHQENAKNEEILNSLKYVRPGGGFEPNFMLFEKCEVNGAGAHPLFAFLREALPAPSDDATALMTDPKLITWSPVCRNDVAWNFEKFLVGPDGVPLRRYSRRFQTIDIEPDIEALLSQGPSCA
Turning to `Cc1cncc(CN2CCC(=C3c4ccc(Cl)cc4CCc4cccnc43)CC2)c1`, the Potency entry was “inactive”.
`C[N+](C)(C)CCOP(=O)([O-])OP(=O)(O)OC[C@H]1OC(n2ccc(N)nc2=O)[C@H](O)[C@@H]1O` (stereo partly specified): the outcome was “inactive [at 0.4 µM]”.
For the compound `C/C(=N\N=C(N)N)c1ccc(NC(=O)Nc2ccc(/C(C)=N/N=C(N)N)cc2)cc1`, the Potency entry was “inactive”.
On to `CN1CCN(C(c2ccc(Cl)cc2Cl)c2sc3nc(-c4ccco4)nn3c2O)CC1` (stereo unspecified), for which the Potency result is “inactive”.
Take `CC[C@H](C)C1NC(=O)[C@H](Cc2ccc(O)cc2)NC(=O)[C@@H](N)CSSC[C@@H](C(=O)N2CCC[C@H]2C(=O)N[C@@H](CC(C)C)C(=O)NCC(N)=O)NC(=O)[C@H](CC(N)=O)NC(=O)[C@H](CCC(N)=O)NC1=O` (stereo partly specified): the Potency entry is “inactive”.
On the same count and under the same terms, in the case of `CC(C)CCC[C@@H](C)[C@H]1CC[C@H]2[C@@H]3CC=C4C[C@@H](O)CC[C@]4(C)[C@@H]3CC[C@]12C` it was “inactive”; in that of `CC(C)(C)c1ccc(S(=O)(=O)Nc2ccc(-n3ccnc3)cc2)cc1`, “inactive”; in that of `C#C[C@]1(O)CC[C@H]2[C@@H]3CCC4=CC(=O)CCC4[C@H]3CC[C@@]21CC` (stereo partly specified), “inactive”.
With `O=C(Cn1ncc2c1-c1ccccc1OC2)N1CCN(c2ccccc2)CC1`, the Potency entry was “inactive”.
As for `COc1cccc(-n2c(=O)[nH]c3cc(Cl)n(-c4ccc(-c5cccc(OC)c5O)cc4)c3c2=O)c1`, the Potency result is “inactive”.
Regarding `COc1ccc(S(=O)(=O)ON=C2C=C(C)C(=O)C(C)=C2)cc1`, the Potency entry was “inactive”.
Still for that read-out and setting: in the case of `N=c1sc2c(n1CC(=O)c1ccc([N+](=O)[O-])cc1)CCCC2` it was “inactive”; in that of `Nc1ccccc1NC(=O)CCCCCCC(=O)Nc1ccccc1`, “inactive”.
With `O=C1COc2c(CCNCCN(C(=O)CCNCCc3ccc(Cl)c(Cl)c3)C3CCCCC3)ccc(O)c2N1`, the Potency entry was “inactive”.
Consider `COC(=O)N(C)Cc1cccc(N2CCN(C(c3ccccc3)c3ccccc3)CC2)c1`, for which the Potency result is “inactive”.
Same read-out and setting: in the case of `O=C(CCc1cc(=O)[nH]o1)N[C@H](C1CCNCC1)C1CC(O)C1` (stereo partly specified) it was “inactive”; in that of `CC1CCc2c(sc3nc(-c4cc5ccccc5oc4=O)nc(Cl)c23)C1` (stereo unspecified), “inactive”.
The same measure, in the same setting: in the case of `CCC1OC(=O)[C@H](C)C(=O)[C@H](C)[C@@H](OC2O[C@H](C)C[C@H](N(C)C)[C@H]2O)[C@](C)(OC)C[C@@H](C)C(=O)[C@@H](C)[C@@H]2N(CCCCn3cnc(-c4cccnc4)c3)C(=O)O[C@]12C` (stereo partly specified) it was “inactive”.
Still for that read-out and setting: in the case of `CN1CCc2cc(Nc3ncc(C4CC4)c(NCCCNC(=O)C4CCC4)n3)ccc2C1` it was “inactive”; in that of `CCN(CCN(C)C)C(=O)CNCc1cc(C(=O)O)ccn1`, “inactive”.
As for `Cc1cc(Nc2cccc(C(F)(F)F)c2)nc2ccc(NC(=O)c3ccc(=O)[nH]c3)cc12`, the Potency result is “inactive”.
The same measure, in the same setting: in the case of `Cc1c(C(=O)Nc2cccc(-c3nc4ccccc4s3)c2)oc2ccc(F)cc12` it was “inactive”; in that of `O=C(Cn1c(=O)oc2cc(S(=O)(=O)N3CCCCC3)ccc21)NCc1ccc(Cl)cc1`, “inactive”; in that of `O=[N+]([O-])c1ccc(Nc2nc(N3CCOCC3)nc(N3CCOCC3)n2)cc1`, “inactive”.
On the same count and under the same terms, in the case of `C/C=C(/C)C(=O)O[C@@H]1c2cc(OC)c(OC)c(OC)c2-c2c(cc3c(c2OC)OCO3)C[C@H](C)[C@]1(C)O` it was “inactive”.
Same read-out and setting: in the case of `CN(Cc1ccccc1)C(=O)[C@H](NC(=O)c1cc2cc(NC(=O)c3ccccc3-c3ccc(C(F)(F)F)cc3)ccc2n1C)c1ccccc1` it was “inactive”.
